These results are taken from PubChem BioAssay (NCATS).

Each structure is given as a SMILES string. Results filed as inconclusive are left out. Calls of active or inactive are those of the source. Unless noted, calls come from the whole dose curve; as a rule, active = well fitted curve in the direction sought with a large enough effect; inconclusive = small, poorly fitted or top-dose-only effect, or another doubt; inactive = no such curve, though single readings can be large; an effect the other way counts as inactive or inconclusive.

The target in test [1] is Thioredoxin reductase 1, cytoplasmic (Rattus norvegicus) (UniProt O89049). Kind of test: qHTS Assay for Substrates of Mammalian Selenoprotein Thioredoxin Reductase 1 (TrxR1) (AID 488772).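 Note: series mostly up to about 57 µM; 0% is about no effect; a drop in NADPH fluorescence below the no-compound background marks a TrxR1 substrate.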 An outline of the steps: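 In this dual-purpose format, potential substrates are identified from the first fluorescence read after selenite addition, not from the 8-minute delta. Rat enzyme is preincubated with NADPH and then with compound at ~22 deg C.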
On the technique in general: In qHTS, concentration-response curves come from the screen itself.

Test [2] has the same target. Nature of the test: qHTS Assay for Inhibitors of Mammalian Selenoprotein Thioredoxin Reductase 1 (TrxR1) (AID 488773). Note: nearly all actives have a fitted effect of over 40% in size. Note: potency is the fitted concentration of half-maximal effect. To be noted: Potency: inhibition. The procedure, abridged:
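Inhibition is scored from the loss of NADPH fluorescence between first and last reads of an 8-min kinetic run. Selenite (400 uM) was the substrate, added after 15 min compound preincubation at room temperature.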

Test [3] addresses Flap endonuclease 1 (Homo sapiens) (UniProt P39748). Nature of the test: qHTS Validation Assay for the Inhibitors of Human Flap endonuclease 1 (FEN1) (AID 488816). Note: potency is the fitted concentration of half-maximal effect. An outline of the steps:
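qHTS format: compounds and 10 nM FEN1 incubated 15 min at room temperature before adding 50 nM substrate. Cleavage followed by reads at 0 and 15 min; normalized data fitted to a four-parameter Hill curve.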

Test [4] concerns the target M-phase phosphoprotein 8 (Homo sapiens) (UniProt Q99549). Kind of test: qHTS Validation Assay for Inhibitors for MPP8 Chromodomain Interactions with Methylated Histone Tails (AID 488949). Note: nearly all actives have a fitted effect of over 55% in size. Note: potency is the fitted concentration of half-maximal effect. The procedure, abridged: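 MPP8 (50 nM) was preincubated with biotinylated H3(1-18)K9me3 peptide (50 nM) in PBS pH 7.4, 0.01% Tween-20 for 30 min at room temperature, then with compounds for 30 min; binding was detected by AlphaScreen.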

For test [5], the target named is Methanococcus maripaludis chaperonin (MmCpn) (UniProt Q6LX38). Kind of test: High-Throughput Screening for Modulators of Cytosolic Chaperonin Activity: MmCpn Primary Screen (AID 488978).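 Note: 50 nM MmCpn enzyme hydrolysing 30 µM ATP at 37 °C; 0% is about no effect.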 An outline of the steps: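 MmCpn (50 nM final) was preincubated with compound 5 min at RT, then 30 uM ATP (final) was added and the reaction ran 10 min at 37C. ADP produced was detected by Transcreener HTRF (ex 320 nm; em 590/665 nm).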

Test [6] concerns the target D(1A) dopamine receptor (Homo sapiens) (UniProt P21728). Nature of the test: HTS Assay for Allosteric Agonists of the Human D1 Dopamine Receptor: Primary Screen for Agonists (AID 488981). Note: 0% is about no effect. The procedure, abridged: (§1)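 Calcium flux in an inducible, force-coupled HEK293 Trex D1 line (overnight at 30 C): agonist mode is the 180 s kinetic read after compound; potentiator mode is the following 180 s read after dopamine at EC20.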

For test [7] the target is unchanged. Kind of test: HTS Assay for Allosteric Agonists of the Human D1 Dopamine Receptor: Primary Screen for Potentiators (AID 488982). Note: potency is the fitted concentration of half-maximal effect. An outline of the steps: as §1
Test [8] shares this target. Kind of test: HTS Assay for Allosteric Agonists of the Human D1 Dopamine Receptor: Primary Screen for Antagonists (AID 488983).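 Note: calcium flux response to an EC80 dopamine challenge measured with no-wash dye; nearly all actives have a fitted effect of over 65% in size.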 Note: potency is the fitted concentration of half-maximal effect. The procedure, abridged: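 Calcium flux readout, no-wash dye, inducible HEK293 T-REx D1 line (force-coupled). Compound added after 10 s baseline, 180 s kinetic read; then dopamine at EC80, further 180 s read.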
In test [9] the target is ATP-dependent 6-phosphofructokinase (Trypanosoma brucei brucei) (UniProt O15648). Kind of test: qHTS Assay to Find Inhibitors of T. brucei phosphofructokinase: hit validation (AID 492961).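 Note: luminescence reports ADP formed as PFK phosphorylates fructose-6-phosphate with ATP; series mostly up to about 51 µM; % is set by controls: 0 for no effect and ±100 for the full control effect.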 An outline of the steps:
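Measures ADP output of PFK (1.25 nM) at 0.1 mM ATP, 0.5 mM F6P, pH 8.0 TEA buffer with 5 mM MgCl2. No-enzyme wells define full inhibition; uninhibited enzyme wells define zero.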

A short description of test [10]: Validation screen for small molecules that induce genotoxicity in human embryonic kidney (HEK293T) cells expressing luciferase-tagged ELG1 (AID 493106). Note: 0% is about no effect. An outline of the steps: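 qHTS format; 2,000 HEK293T ELG1-luc cells/well; 23 nL compound via pin tool; 16 hr, 37 °C/5% CO2; ONE-Glo, 30 min RT; luminescence read.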
Test [11] concerns the target ATPase family AAA domain-containing protein 5 (Homo sapiens) (UniProt Q96QE3). Nature of the test: Validation screen for small molecules that inhibit ELG1-dependent DNA repair in human embryonic kidney (HEK293T) cells expressing luciferase-tagged ELG1 (AID 493107). Note: nearly all actives have a fitted effect of over 70% in size. Note: potency is the fitted concentration of half-maximal effect. An outline of the steps: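 ELG1-luciferase HEK293T reporter; 5-fluorouridine + compound/DMSO, 16 hr, 37 °C, 5% CO2; ONE-Glo 30 min RT; luminescence read, qHTS format.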

A short description of test [12]: Nrf2 qHTS screen for inhibitors: Validation (AID 493153; active = well fitted inhibition curve with a large enough effect in the main read-out, with a control signal flat, not every such curve was filed as active). To be noted: Potency: luciferase luminescence; viability change: measured here: cytotoxicity max response. An outline of the steps: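 Concentration-response test in A549 ARE_Fluc reporter cells (5% FBS OPTI-MEM), compound exposure 18-24 h at 37°C, 5% CO2. Cell viability measured first by CellTiter-Fluor fluorescence; ARE-driven luciferase luminescence then measured as Nrf2 activity.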

The nature of test [13]: qHTS for Inhibitors of Cell Surface uPA Generation: Validation Assay (AID 493164).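 Note: RAW 264.7 macrophage cells exposed to compound for 18 h; 0% is about no effect.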 The procedure, abridged: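 Compounds are titrated over seven points (2.45 nM–38.3 uM final) onto pre-plated RAW 264.7 cells and incubated for 18 h. Retained intracellular ATP, measured with ATP-Lite, indicates blocked lethal factor entry.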
The target of test [14] is Chromobox protein homolog 1 (Homo sapiens) (UniProt P83916). Nature of the test: qHTS Validation Assay for Inhibitors of HP1-beta Chromodomain Interactions with Methylated Histone Tails (AID 488953). Note: potency is the fitted concentration of half-maximal effect; nearly all actives have a fitted effect of over 50% in size. An outline of the steps: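 AlphaScreen proximity readout: streptavidin donor and Ni-chelate acceptor beads, 10 ug/mL final, 30 min dark, RT. Complex of 50 nM HP1-beta and 50 nM b-H3(1-18)K9me3 formed 30 min, then compound-treated 30 min; PBS pH 7.4/0.01% Tween-20.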

Chain of ATP-dependent 6-phosphofructokinase (Trypanosoma brucei brucei) (O15648 whole entry, looked up): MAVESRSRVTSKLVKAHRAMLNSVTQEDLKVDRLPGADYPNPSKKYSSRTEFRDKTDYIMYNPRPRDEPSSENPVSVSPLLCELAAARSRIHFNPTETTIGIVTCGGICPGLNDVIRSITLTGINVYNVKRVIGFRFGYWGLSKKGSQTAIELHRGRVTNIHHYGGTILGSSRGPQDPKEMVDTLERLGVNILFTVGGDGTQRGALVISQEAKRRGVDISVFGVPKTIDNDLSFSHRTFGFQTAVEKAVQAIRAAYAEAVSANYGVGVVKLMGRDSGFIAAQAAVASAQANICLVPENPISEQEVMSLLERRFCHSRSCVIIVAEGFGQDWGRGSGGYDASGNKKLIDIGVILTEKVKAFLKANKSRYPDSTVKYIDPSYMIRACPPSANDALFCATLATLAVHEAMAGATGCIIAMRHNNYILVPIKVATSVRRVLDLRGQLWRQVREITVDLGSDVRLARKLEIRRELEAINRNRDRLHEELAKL
Chain of Methanococcus maripaludis chaperonin (MmCpn) (Q6LX38 1-543): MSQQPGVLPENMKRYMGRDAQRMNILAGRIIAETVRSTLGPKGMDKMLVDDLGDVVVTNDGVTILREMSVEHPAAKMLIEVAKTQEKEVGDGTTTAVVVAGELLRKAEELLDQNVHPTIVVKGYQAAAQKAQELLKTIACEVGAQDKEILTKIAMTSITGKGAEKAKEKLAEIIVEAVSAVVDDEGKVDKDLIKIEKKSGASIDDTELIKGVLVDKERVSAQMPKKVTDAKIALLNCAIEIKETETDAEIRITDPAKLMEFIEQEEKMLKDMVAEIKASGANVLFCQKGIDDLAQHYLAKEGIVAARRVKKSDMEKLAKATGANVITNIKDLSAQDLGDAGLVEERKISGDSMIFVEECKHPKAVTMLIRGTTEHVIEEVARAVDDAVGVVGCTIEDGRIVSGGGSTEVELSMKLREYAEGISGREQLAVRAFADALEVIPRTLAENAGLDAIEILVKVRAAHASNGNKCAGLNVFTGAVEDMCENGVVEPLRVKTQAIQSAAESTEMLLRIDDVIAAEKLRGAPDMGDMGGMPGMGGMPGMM
Chain of M-phase phosphoprotein 8 (Homo sapiens) (Q99549 whole entry, looked up): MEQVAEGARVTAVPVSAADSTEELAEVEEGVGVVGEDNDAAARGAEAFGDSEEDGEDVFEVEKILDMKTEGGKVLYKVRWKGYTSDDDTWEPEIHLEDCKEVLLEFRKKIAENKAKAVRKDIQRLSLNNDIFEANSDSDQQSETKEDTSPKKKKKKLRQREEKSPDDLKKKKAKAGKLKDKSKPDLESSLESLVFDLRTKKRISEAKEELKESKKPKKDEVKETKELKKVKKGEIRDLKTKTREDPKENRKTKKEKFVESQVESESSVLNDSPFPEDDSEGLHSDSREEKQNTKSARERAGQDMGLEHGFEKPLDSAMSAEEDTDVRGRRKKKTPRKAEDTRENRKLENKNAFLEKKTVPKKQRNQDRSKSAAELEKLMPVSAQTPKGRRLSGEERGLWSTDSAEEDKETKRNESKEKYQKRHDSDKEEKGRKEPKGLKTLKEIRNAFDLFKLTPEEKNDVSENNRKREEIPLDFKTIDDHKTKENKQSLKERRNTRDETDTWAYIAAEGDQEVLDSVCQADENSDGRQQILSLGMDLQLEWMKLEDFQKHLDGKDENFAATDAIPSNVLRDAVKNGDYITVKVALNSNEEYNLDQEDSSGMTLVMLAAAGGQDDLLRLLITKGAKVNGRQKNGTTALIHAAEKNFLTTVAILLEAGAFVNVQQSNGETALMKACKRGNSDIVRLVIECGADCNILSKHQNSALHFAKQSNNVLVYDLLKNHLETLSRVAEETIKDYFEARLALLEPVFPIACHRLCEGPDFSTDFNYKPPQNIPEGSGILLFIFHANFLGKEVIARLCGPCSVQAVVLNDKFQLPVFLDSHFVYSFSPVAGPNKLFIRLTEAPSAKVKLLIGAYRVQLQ
Chain of D(1A) dopamine receptor (Homo sapiens) (P21728 whole entry, looked up): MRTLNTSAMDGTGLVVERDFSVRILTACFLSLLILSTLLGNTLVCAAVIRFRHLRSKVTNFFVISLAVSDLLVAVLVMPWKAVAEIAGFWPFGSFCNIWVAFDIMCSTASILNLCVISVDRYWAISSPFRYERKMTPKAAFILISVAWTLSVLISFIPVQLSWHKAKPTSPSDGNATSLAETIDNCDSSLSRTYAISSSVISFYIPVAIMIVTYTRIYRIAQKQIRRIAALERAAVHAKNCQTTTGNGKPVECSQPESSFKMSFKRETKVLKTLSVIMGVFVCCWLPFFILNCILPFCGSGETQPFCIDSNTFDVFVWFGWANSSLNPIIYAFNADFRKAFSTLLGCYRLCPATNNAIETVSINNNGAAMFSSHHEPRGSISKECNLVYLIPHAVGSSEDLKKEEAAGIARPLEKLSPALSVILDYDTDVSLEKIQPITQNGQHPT
Chain of ATPase family AAA domain-containing protein 5 (Homo sapiens) (Q96QE3 whole entry, looked up, the tested form may be a part): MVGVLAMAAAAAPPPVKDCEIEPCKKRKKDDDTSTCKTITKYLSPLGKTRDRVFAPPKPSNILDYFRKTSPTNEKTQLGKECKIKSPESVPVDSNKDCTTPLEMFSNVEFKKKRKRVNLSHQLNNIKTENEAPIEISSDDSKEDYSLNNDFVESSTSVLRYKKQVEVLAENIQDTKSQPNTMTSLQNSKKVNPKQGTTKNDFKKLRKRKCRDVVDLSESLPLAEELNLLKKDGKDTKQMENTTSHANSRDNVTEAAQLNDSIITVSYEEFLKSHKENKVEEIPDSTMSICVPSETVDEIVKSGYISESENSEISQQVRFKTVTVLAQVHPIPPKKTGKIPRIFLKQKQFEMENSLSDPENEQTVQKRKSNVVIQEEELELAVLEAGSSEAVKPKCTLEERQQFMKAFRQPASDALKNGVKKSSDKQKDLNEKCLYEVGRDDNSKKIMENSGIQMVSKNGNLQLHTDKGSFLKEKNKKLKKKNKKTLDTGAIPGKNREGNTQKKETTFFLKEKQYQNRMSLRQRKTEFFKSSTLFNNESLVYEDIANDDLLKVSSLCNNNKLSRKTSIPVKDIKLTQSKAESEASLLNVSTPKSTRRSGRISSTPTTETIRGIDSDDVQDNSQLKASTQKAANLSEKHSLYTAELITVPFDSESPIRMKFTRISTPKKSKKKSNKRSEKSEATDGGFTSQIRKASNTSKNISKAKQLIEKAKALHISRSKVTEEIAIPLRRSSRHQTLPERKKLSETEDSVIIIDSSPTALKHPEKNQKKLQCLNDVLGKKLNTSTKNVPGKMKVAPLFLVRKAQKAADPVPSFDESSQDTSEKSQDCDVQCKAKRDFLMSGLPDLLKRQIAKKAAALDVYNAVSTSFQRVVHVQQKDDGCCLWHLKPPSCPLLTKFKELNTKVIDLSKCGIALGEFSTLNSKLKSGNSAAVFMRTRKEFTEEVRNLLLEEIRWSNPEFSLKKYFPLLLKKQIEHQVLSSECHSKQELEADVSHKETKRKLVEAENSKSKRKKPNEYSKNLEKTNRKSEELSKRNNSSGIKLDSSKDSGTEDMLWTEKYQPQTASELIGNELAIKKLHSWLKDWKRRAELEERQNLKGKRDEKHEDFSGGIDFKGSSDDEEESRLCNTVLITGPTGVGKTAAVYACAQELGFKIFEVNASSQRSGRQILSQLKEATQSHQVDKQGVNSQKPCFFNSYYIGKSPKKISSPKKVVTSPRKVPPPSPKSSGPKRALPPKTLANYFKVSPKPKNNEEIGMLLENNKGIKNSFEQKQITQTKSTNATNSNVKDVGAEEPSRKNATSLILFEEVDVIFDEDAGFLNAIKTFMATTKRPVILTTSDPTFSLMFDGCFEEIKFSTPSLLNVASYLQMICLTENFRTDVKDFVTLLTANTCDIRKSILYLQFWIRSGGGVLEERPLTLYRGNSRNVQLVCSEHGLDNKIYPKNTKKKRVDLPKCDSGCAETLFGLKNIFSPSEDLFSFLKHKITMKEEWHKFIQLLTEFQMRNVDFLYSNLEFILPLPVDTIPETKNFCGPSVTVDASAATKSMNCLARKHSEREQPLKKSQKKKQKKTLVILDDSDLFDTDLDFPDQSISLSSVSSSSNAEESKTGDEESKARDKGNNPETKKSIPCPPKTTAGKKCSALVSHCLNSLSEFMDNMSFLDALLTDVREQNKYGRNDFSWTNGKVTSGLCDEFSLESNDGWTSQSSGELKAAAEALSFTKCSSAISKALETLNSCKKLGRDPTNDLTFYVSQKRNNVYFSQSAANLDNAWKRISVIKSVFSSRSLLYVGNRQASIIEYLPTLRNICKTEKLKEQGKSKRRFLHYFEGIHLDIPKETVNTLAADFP
Chain of Flap endonuclease 1 (Homo sapiens) (P39748 whole entry, looked up): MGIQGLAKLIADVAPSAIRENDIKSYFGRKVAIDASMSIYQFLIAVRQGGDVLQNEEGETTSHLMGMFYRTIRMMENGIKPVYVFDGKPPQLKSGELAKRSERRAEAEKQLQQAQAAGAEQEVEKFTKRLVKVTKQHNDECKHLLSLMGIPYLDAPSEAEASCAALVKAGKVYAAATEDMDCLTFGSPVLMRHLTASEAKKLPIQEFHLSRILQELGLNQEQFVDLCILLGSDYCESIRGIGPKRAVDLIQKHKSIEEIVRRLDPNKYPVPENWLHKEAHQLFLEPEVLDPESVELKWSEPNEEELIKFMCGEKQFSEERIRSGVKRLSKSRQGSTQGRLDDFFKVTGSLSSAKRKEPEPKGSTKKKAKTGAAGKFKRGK
Chain of Thioredoxin reductase 1, cytoplasmic (Rattus norvegicus) (O89049 whole entry, looked up): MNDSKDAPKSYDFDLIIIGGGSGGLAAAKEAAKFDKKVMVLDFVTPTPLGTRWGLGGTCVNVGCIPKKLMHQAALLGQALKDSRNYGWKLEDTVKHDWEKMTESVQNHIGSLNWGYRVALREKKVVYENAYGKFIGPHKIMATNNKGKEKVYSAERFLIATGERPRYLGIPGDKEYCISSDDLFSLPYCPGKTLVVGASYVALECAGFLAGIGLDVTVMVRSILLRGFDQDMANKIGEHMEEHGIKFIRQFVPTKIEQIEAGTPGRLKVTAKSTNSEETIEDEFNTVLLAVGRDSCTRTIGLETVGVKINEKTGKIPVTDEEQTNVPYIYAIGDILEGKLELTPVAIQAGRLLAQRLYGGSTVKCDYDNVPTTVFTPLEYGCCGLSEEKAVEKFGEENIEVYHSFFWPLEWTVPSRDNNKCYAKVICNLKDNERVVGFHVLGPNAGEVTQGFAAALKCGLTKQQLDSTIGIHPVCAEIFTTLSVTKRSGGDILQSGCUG

Turning to `C=CCN(C1=NCCN1)c1c(Cl)cccc1Cl`, the outcome in test [1], in test [5] and in test [13] was inactive. Moreover, the Potency entry in [2], in test [3], in test [4], in test [6], in test [7] and in test [8] was “inactive” throughout. Further, the Potency entry in [9], in test [10], in test [11] and in test [12] was “inactive” each time. Besides, the viability change in test [12] was -5.34%.

As for `O=c1[nH]c(=O)n(Cl)c(=O)n1Cl`, the Potency result in [9] was “inactive”.

On to `Clc1ccccc1Cl`, for which the Potency entry in [9] was “inactive”.

As to `CN1c2ccccc2C(NCCCCCCC(=O)O)c2ccc(Cl)cc2S1(=O)=O` (stereo not drawn), in [9], the Potency result was “inactive”.

For `C[C@H](N)Cc1cccc(C(F)(F)F)c1`, the outcome in test [1], in test [5] and in test [13] was inactive. Also, the Potency result in [2], in test [3], in test [4], in [6], in test [7] and in test [8] was “inactive” each time. Also, the Potency result in test [10], in [11] and in [12] was “inactive” in each case. For the same compound, the viability change in test [12] was -8.9%.

As to `O=C1CN=C(c2ccccc2)c2cc(Cl)ccc2N1CC1CC1`, the Potency entry in test [9] is “inactive”.

For the compound `C[N+]1(C)CCCCC1COC(=O)C(O)(c1ccccc1)c1ccccc1` (stereo not drawn), in test [9], the Potency result is “inactive”.

As to `CCCN1CCc2cccc3c2[C@H]1Cc1ccc(O)c(O)c1-3`, the result in [1], in test [5] and in [13] was inactive. For the same compound, the Potency in test [2] is 23.8 µM (active). Moreover, the Potency result in test [7], in [10], in test [11] and in [12] was “inactive” throughout. Further, the viability change in test [12] is 0.172%.

As to `COc1ccc2c(c1O)-c1cccc3c1[C@@H](C2)N(C)CC3`, the call in [1], in test [5] and in [13] was inactive. The Potency result in test [2], in [3], in test [6] and in test [7] was “inactive” throughout. For the same compound, in [8], the Potency is 10 µM (active).

On to `COc1ccc2c(c1)c(CCN1CCOCC1)c(C)n2C(=O)c1cccc(Cl)c1Cl`, for which the compound was classed as inactive in test [1], in test [5] and in [13]. In addition, the Potency result in test [2], in test [3], in test [6], in test [7], in test [8] and in test [10] was “inactive” each time. For the same compound, the Potency was 44.7 µM (active) in test [14] and 8.2 µM (active) in [11].

On to `CN1CCc2cc(O)cc3c2[C@H]1Cc1ccc(O)c(O)c1-3`, for which the call in [1], in test [5] and in [13] was inactive. In addition, the Potency in test [2] was 13.4 µM (active); in test [3] it was 3.77 µM (active); in [8] it was 3.16 µM (active); in test [11], 20.6 µM (active). Besides, the Potency entry in test [6], in test [7], in test [10] and in test [12] was “inactive” throughout. The viability change in test [12] was -1.2%.

Turning to `CC(C)Nc1ccc(Nc2ccccc2)cc1`, the Potency entry in test [9] was “inactive”.

For `O[C@H]1[C@H]2[C@H](O)CCCN2C[C@H]1O`, the Potency result in test [9] was “inactive”.

Take `CCN1C[C@@]2(COC)C3[C@@H](OC)C4[C@@H]1C3([C@@H]1C[C@]3(O)[C@H](OC(=O)c5ccccc5)[C@@H]1[C@]4(OC(C)=O)[C@@H](O)[C@@H]3OC)[C@H](OC)C[C@H]2O`: the compound was called inactive in test [1], in [5] and in [13]. Also, the Potency result in test [2], in [3], in [4], in test [6], in [8] and in test [11] was “inactive” in each case. Further, in test [12], the Potency entry is “inactive”. For the same compound, the viability change in test [12] is 0.88%.

For `CCCN1CCc2cc(O)cc3c2[C@H]1Cc1ccc(O)c(O)c1-3`, the result in test [1], in test [5] and in [13] was inactive. The Potency was 11.9 µM (active) in [4], 1.34 µM (active) in [14] and 0.631 µM (active) in test [8]. For the same compound, the Potency result in test [6], in test [10], in test [11] and in [12] was “inactive” in each case. Moreover, the viability change in test [12] is -6.67%.

As for `N#C/C(=C/c1ccc(O)c(O)c1)C(N)=S`, the Potency was 2.99 µM (active) in test [3], 13.4 µM (active) in test [4] and 0.517 µM (active) in test [7]. In addition, the compound was called inactive in [5] and in test [13]. In addition, the Potency entry in test [6], in test [8], in test [11] and in test [12] was “inactive” in each case. In addition, in test [12], the viability change is 0.144%.

As to `N[C@@H](Cn1ccc(=O)[nH]c1=O)C(=O)O`, the compound was called inactive in test [1], in test [5] and in test [13]. For the same compound, the Potency result in test [2], in [3], in [4], in [6], in [7] and in [8] was “inactive” in each case. Moreover, the Potency entry in test [11] and in test [12] was “inactive” throughout. Moreover, in test [12], the viability change was 2.76%.
